Bioassay records deposited in PubChem by National Center for Advancing Translational Sciences (NCATS).
D2 ag-1: D2 dopamine receptor (human) agonism | HEK293 T-REx D2 cells, calcium flux agonist mode | activation, % at 2 µM | 340,000 tested, 0.53% active;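 active means activation over 3 SD above normal in the single-dose calcium agonist read, cut at about 30% in these data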; further: 0% is about no effect
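Tetracycline-induced HEK293 T-REx cells with force-coupled D2 receptor, plated overnight at 30 C, loaded with no-wash calcium dye. After a 10 s baseline, compound was pin-added and calcium flux read kinetically for 180 s; calcium rises flagged agonists.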
LDHA inh: inhibitors of human lactate dehydrogenase A; P00338; purified LDHA, NADH/diaphorase-resazurin fluorescence; hits give low values; activity change, % (values are at about 110 or 230 µM); 480,000 tested, 0.15% active; in the data active means activity change below about -30%; inconclusive means mostly about -25% to -30%;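 further: plate controls were DMSO wells for no effect and wells without enzyme for full effect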
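LDH5 2 nM; NADH 0.06 mM, pyruvate 0.2 mM; 200 mM Tris pH 7.4, EDTA, Tween-20; 5 min RT. Detection: diaphorase 0.133 mg/mL + resazurin 37 µM, fluorescence ex540/em590 at 0 and 20 min; normalized to enzyme-free and DMSO wells.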
D2 ag-2: human D2 receptor agonism in beta-arrestin assay; DiscoveRx PathHunter D2 beta-arrestin, luminescence, 90 min; 100% = 57 uM dopamine signal; activation, % (test concentration not listed); AID 624465; 360,000 tested, 0.084% active; P14416; in the data active means activation above about 40%; inconclusive means between about 15% and that limit
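DiscoveRx PathHunter D2 beta-arrestin cells (2,100/well) attached overnight, then compound-stimulated 90 min at 37 C in HBSS/10 mM HEPES/0.1% Tween-20 buffer; beta-galactosidase complementation read by luminescence after 1 h at ambient temperature. Dopamine 57 uM final (EC100) as control.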
D2 antag: antagonizes the human D2 dopamine receptor; P14416; HEK293 TREx D2 cells, calcium flux, dopamine EC80; inhibition, % at 10 µM; 340,000 tested, 2% active; in the data active means inhibition above about 30%; inactive means below that, where a call was filed; further: 0% is about no effect
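Compounds are added to dye-loaded, induced HEK293 T-REx cells coupled to calcium release via D2; after a 3 min kinetic read an EC80 dopamine stimulus is given and fluorescence is recorded for 3 more min.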
D2 PAM-1: human D2 receptor positive allosteric modulation; DiscoveRx D2 beta-arrestin cells, luminescence, 90 min; 100% = 57 uM dopamine signal; potentiation, % (no concentration beside the values); 360,000 tested, 0.23% active; AID 624464; in the data active means potentiation above about 50%; inconclusive means mostly about 30% to 49%
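PathHunter D2 cells, attached overnight at 37 deg C, received compound in DMSO plus dopamine at EC20 (50 nM final) for 90 min at 37 deg C. Beta-arrestin recruitment was read as luminescence after 1 h with detection reagent at ambient temperature.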
D2 PAM-2: D2 dopamine receptor (human) potentiation. 340,000 tested, 0.34% active. HEK293 T-REx D2, calcium flux, EC20 dopamine potentiation. AID 485347. P14416. potentiation, % at 10 µM;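 active means potentiation over 3 SD above the plate norm, cut at about 30% in these data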; further: 0% is about no effect
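Primary screen. Calcium kinetics in induced HEK293 T-REx D2 cells: compound pre-addition 180 s, EC20 dopamine, 180 s more.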
D3 ag: confirmation of human D3 dopamine receptor agonists, beta-arrestin | Potency, µM (top dose mostly 76.9 µM), inactives show at the highest dose activation, usual class: activators | shares compounds with D2 ag-1 | 2,300 tested, 4% active | DiscoveRx D3 beta-arrestin cells, luminescence, 90 min;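 further: potency means the concentration at half of the fitted maximal effect; 100% = dopamine control response; nearly all actives have a fitted effect of over 70% in size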
Target sequence (P35462 whole entry, looked up): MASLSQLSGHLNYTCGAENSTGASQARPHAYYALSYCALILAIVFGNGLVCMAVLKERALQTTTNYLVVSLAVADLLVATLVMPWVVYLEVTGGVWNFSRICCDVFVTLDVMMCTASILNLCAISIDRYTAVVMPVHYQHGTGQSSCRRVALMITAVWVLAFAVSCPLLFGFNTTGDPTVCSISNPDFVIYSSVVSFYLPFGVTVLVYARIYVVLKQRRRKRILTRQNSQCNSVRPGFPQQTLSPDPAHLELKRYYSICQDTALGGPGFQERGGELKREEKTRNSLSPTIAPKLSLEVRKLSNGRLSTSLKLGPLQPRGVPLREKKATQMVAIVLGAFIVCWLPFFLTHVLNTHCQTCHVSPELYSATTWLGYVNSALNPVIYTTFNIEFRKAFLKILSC
D2 ag-3: counter-screen for D3 agonists: human D2 dopamine receptor agonism; shares compounds with D2 ag-1; DiscoveRx PathHunter D2 beta-arrestin, luminescence, 90 min; response scale: percent relative to full dopamine signal; 2,300 tested, 5.9% active; Potency, µM (titrated, usually from 76.9 µM), for the others: top-dose activation, actives largely listed as activators; further: potency means the concentration at half of the fitted maximal effect; % of control where 0% means no effect; nearly all actives have a fitted effect of over 70% in size
Active calls of the source: *; ? = inconclusive; · = no result given. Hits are enriched below; roughly 2.1% of the tested compounds scored in any of these assays. Unless noted, the call rests on the fitted dose curve; in most records, active means well fitted activation curve with a large enough effect; inconclusive means small, poorly fitted or top-dose-only effect; inactive means flat fitted curve, though single readings scatter.

SMILES	D2 ag-1	LDHA inh	D2 ag-2	D2 antag	D2 PAM-1	D2 PAM-2	D3 ag	D2 ag-3
COc1cc(C(=S)N2CCOCC2)cc(OC)c1OC(=O)c1ccc(C)cc1	-0.3	-5.4	-5.6	27.0	-2.4	4.8	0.9%	1.9%
COc1ccc(C)cc1NC(=O)CCN1CCN(c2ccccc2)CC1	78.9*	-3.5	?	81.7*	-12.6	-24.8	?	?
CCCn1c(NCc2ccccc2C)nc2ccccc21	2.2	-2.0	·	·	·	-20.0	·	·
Nc1nc(C(=O)N2CCOCC2)nn1C(=O)c1ccc(Cl)cc1	0.3	0.6	-0.3	22.9	0.3	5.7	-11.6%	-9.5%
CCOc1ccc(C(=O)N/N=C(\c2ccccc2)c2ccccn2)cc1	-0.9	-3.8	-4.4	21.5	-27.7	5.3	-23.1%	-10.9%
COc1ccc(-c2cc(C(=O)NCc3ccc(F)cc3)c3ccccc3n2)c(OC)c1	·	11.1	·	·	·	·	·	·
COc1ccccc1N1CCN(CC(=O)Nc2c(C)n[nH]c2C)CC1	67.2*	0.3	-2.1	53.4*	-20.7	-21.4	-10.0%	7.1%
COC(=O)[C@@H](N)Cc1ccc(O)c(O)c1	73.8*	-5.9	-7.8	80.9*	-5.9	-20.7	?	20.5%
O=C(CCNS(=O)(=O)c1ccccc1C(F)(F)F)N1CCN(C(c2ccccc2)c2ccccc2)CC1	-0.4	-4.3	-0.2	-15.3	-12.1	0.2	·	·
CC(=O)c1cccc(S(=O)(=O)N2CCN(CCOc3ccccc3)CC2)c1	49.1*	-0.9	2.9	0.8	-11.8	-21.7	?	15.5%
CN=c1scc(-c2ccco2)n1/N=C/c1ccc(O)c(O)c1	36.2*	7.9	48.7*	28.1	26.6	-8.5	?	35.5µM*
CCCCCCCCCNc1c2c(nc3ccccc13)CC(C)(C)CC2=O	·	3.7	·	·	·	·	·	·
CCCNC(=O)Cn1c(=O)n(CC(=O)N2CCCCC2)c(=O)c2sccc21	1.1	-9.4	-14.7	-10.5	-27.8	5.5	·	·
COc1ccccc1C(=O)NC(=S)Nc1cccnc1Cl	0.1	1.4	-0.8	0.8	-0.2	-5.9	·	·
CCCCCCn1nc(C(=O)Nc2ccc(OC)c(OC)c2)c2ccccc2c1=O	·	10.8	·	·	·	·	·	·
CCCCc1c(C)c2ccc(OC)c(/C(C)=N/O)c2oc1=O	·	1.4	·	·	·	·	·	·
COc1ccc(OCCN2CCN(C(=O)c3ccc(OC)cc3)CC2)cc1	42.1*	-2.6	2.5	12.6	-7.2	-10.2	0.447µM*	18.3%
Cc1c(C)n(C)c2ccc(C(=O)N3CCN(c4ccccn4)CC3)cc12	56.0*	-13.6	10.5	31.4*	10.9	-21.0	?	20.3%
Cc1ccc(-c2cc(C(=O)OC(C)C(=O)NC(=O)NC3CCCC3)c3ccccc3n2)o1 (stereo not drawn)	·	0.5	·	·	·	·	·	·
COc1cc(C(=O)CCN2CCC(c3ccccc3)C2)cc(OC)c1OC (stereo not drawn)	46.4*	-5.3	-3.7	24.3	-38.5	-26.1	-9.1%	-2.9%
Cc1ccc(-c2cc(C(=O)O)c3cc(Cl)ccc3n2)s1	·	16.2	·	·	·	·	·	·
CCN1CCN(c2ncnc3sc(C)c(-c4ccccc4)c23)CC1	17.9	-9.2	?	-15.5	12.1	·	5.0%	17.8µM*
O=C(O)CCc1ncc(-c2ccccc2F)o1	·	3.7	·	·	·	·	·	·
Cc1nc2c([nH]1)C1(CCN(Cc3ccccc3)CC1)C(C#N)=C(N)O2	71.4*	4.5	?	60.0*	7.8	-36.0	7.9%	10.5%
CSCCC(NC(=O)c1ccc2ccccc2n1)C(=O)NC1CC1 (stereo not drawn)	·	8.5	·	·	·	·	·	·
SMILES	D2 ag-1	LDHA inh	D2 ag-2	D2 antag	D2 PAM-1	D2 PAM-2	D3 ag	D2 ag-3
Cc1[nH]c2ccccc2c1C(=O)COC(=O)c1ccccn1	·	18.8	·	·	·	·	·	·
CCOC(=O)C1CCN(CC(O)COc2ccc(C(C)(C)CC)cc2)CC1 (stereo not drawn)	65.8*	4.0	11.0	80.2*	-5.6	-26.7	10.5%	?
COc1ccccc1N1CCN(CC(=O)Nc2ccc3c(c2)OCCO3)CC1	-1.4	-9.0	1.0	-24.2	4.8	19.3	·	·
COc1ccc(C(=O)CCN2CCN(c3ccccc3F)CC2)cc1	28.4	-1.0	1.9	81.5*	-34.7	-25.5	3.8%	0.1%
O=C(Cn1cnc2ccccc2c1=O)NCC(=O)N1CCN(Cc2ccc3c(c2)OCO3)CC1	47.7*	-1.9	-2.7	-19.3	17.5	-16.6	-1.5%	10.2%
COc1ccccc1N1CCN(C(=O)Nc2cccc(Cl)c2)CC1	-0.2	-6.7	-1.1	-6.4	-17.2	-6.1	·	·
N#Cc1ccc(-c2ccc(OCc3ccc(C(N)=O)cc3)cc2)cc1	·	1.8	·	·	·	·	·	·
Cc1cc(C(=O)O[C@H]2[C@H](Cc3ccccc3)NS(=O)(=O)[C@H]3C[C@@H]4C=C[C@]23O4)ccc1[N+](=O)[O-]	-0.4	0.2	-4.1	1.3	-8.2	-5.7	-8.1%	-2.5%
O=c1[nH]cnc2nn(-c3ccccc3)nc12	1.0	-18.0	-1.6	-0.6	-8.9	-5.2	·	·
COc1ccccc1-c1oc2ccccc2c1-c1ccc2cc[nH]c2c1	-0.1	1.3	4.1	-4.7	-2.9	15.7	1.3%	2.8%
O=C(c1ccc(Cl)cc1)N1CCN(CCOc2ccccc2)CC1	74.3*	0.4	?	76.4*	-1.8	-22.3	0.1µM*	25.1µM*
O=C(CCN1CCN(c2ccccc2)CC1)NNC(=S)Nc1ccccc1Cl	53.7*	-12.3	7.0	66.3*	-24.3	-21.7	-2.6%	3.2%
COc1cccc(-n2cc(CNCc3c(C(=O)N(C)C)nc4ccc(Cl)cn34)cn2)c1	·	3.1	-2.6	·	-21.8	-21.0	10.2%	-0.2%
COc1cccc(C(=O)O[C@H]2[C@H](C)NS(=O)(=O)[C@H]3C[C@@H]4C=C[C@]23O4)c1	2.1	-10.1	-3.8	9.4	-3.0	-30.7	-1.1%	-3.9%
CCOc1ccc2nc(S(=O)(=O)NC(=O)C3(C)CCN3C(=O)c3c(C)noc3C)sc2c1 (stereo not drawn)	·	-14.9	-2.2	·	-6.5	·	·	·
Cc1c(C(=O)OCC(=O)N2C(C)CCCC2C)oc2ccccc12 (stereo not drawn)	30.0	-2.7	-1.1	-11.6	-9.1	-1.5	-9.1%	13.0%
